From PubChem BioAssay come the findings set out here.

A short description of test [1]: Wnt pathway potentiators raising nuclear beta-catenin – imaging, WNT3A-conditioned medium, mouse C2C12, NPC library, primary screen (AID 1117326; in the data active = nuclear beta-catenin stimulation mostly above about 4.2%, no sharp cut-off; inactive = mostly below about 10%; also: reference of the scale not given here). Particulars: stronger effect = higher value.
Test [2] can be described thus: stimulators of insulin release from INS-1E, primary screen, cell-based, 5 mM glucose, NPC library (AID 1117329;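 active = compound raises insulin release from rat beta cells at 5 mM glucose, no numeric limit stated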; also: reference of the scale not given here). The following applies: rat INS-1E insulin secretion, at 10 µM, stronger effect = higher value.
Test [3] can be described thus: growth inhibition of GSK3B-pretreated HCT116 cells – cell-based, CellTiter-Glo, 0.2 to 20 µM (AID 1117336;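 active = compounds lowering colon cancer cell viability after pretreatment blocking the GSK3B kinase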). Particulars: HCT116 viability after GSK3B inhibitor, at 20 µM, stronger effect = higher value. For orientation: Cellular ATP, detected with luciferase, serves as a proxy for viable cell number.
Test [4] in a line: inhibition of endothelial tube formation, primary screen, imaging, VEGF stimulated, CD31 staining, tube area, NPC library (AID 1117340;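 active = compound that reduces growth-factor-driven endothelial tube area in a mixed cell culture, no cutoff stated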). Particulars: VEGF-stimulated ADSC/ECFC co-culture, at 10 µM, stronger effect = higher value.
Test [5] in a line: GLP1 release stimulators, primary, NCI-H716, NPC library (AID 1117341;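 active = compound raises GLP1 secretion from the human gut endocrine cells, with no numeric limit stated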; also: reference of the scale not given here). The following applies: NCI-H716 cells, at 10 µM, stronger effect = higher value.
Test [6] can be described thus: HCT116 colon cancer cell growth inhibition, primary screen, CellTiter-Glo luminescence, NPC library (AID 1117342;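 active = compounds that lower survival of HCT116 colon cancer cells in the luminescence readout, no numeric limit stated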). Particulars: at 20 µM (top of the series).
Test [7] is described as follows: reduced SW480 viability measured with CellTiter-Glo, NPC library, primary (AID 1117343;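 active = compounds that lower viability of the colon cancer cells in the luminescence readout, with no numeric limit stated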). The following applies: CellTiter-Glo luminescence; at 20 µM (top of the series) unless noted.
Test [8] can be described thus: NPC library primary testing for decreased DLD-1 cell viability via CellTiter-Glo (AID 1117346;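 active = compounds that lower survival of DLD-1 colon cancer cells in the luminescence readout, no cutoff given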). Particulars: DLD-1 viability, CellTiter-Glo luminescence; at 20 µM (top of the series).
A short description of test [9]: viability loss in pontine glioma line – cell-based, JHH-DIPG-1, MIPE4.0, CellTiter-Glo, qHTS, dose response (AID 1347062; cut-off not given, nearly all actives have AC50 up to about 27 µM). The following applies: JHH-DIPG-1 viability, CellTiter-Glo ATP luminescence.
A short description of test [10]: growth inhibition of DIPG cells – cell-based, MIPE4.0 library, CellTiter-Glo luminescence, qHTS (AID 1347066; cut-off not given, nearly all actives have AC50 up to about 30 µM;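 also: cells exposed to compound for 48 hours before readout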). Particulars: SU-DIPG-VI viability, CellTiter-Glo ATP luminescence.
Test [11] in a line: JHH-DIPG-1 glioma cell viability, MIPE5.0 library, CellTiter-Glo luminescence, qHTS (AID 1347067; cut-off not given, nearly all actives have AC50 up to about 26 µM;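 also: cells exposed to compound for 48 hours before readout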). The following applies: JHH-DIPG-1 glioma viability, CellTiter-Glo ATP luminescence.
Test [12] can be described thus: growth inhibition of DIPG cells – cell-based, MIPE5.0 library, qHTS (AID 1347068; cut-off not given, nearly all actives have IC50 up to about 30 µM). Particulars: SU-DIPG-XXV viability. In general terms: qHTS replaces the single test concentration by a dilution series.
Test [13] is described as follows: viability loss with induced miR-34 in A549 – imaging, A549 dox-inducible miR-34, nuclei and caspase counts, primary screen (AID 1347080). The following applies: A549 miR-34 inducible, Hoechst nuclei count, 48 h.
A short description of test [14]: MELAS cybrid and Rieske KO viability enhancers – cell-based, MELAS cybrids, Rieske KO mouse fibroblasts, CellTiter-Glo, primary screen (AID 1508586;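 active = mean z-score across replicates of 1.96 or higher in either the MELAS or the Rieske mutant cell line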;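 also: z relative to plate mean and SD of compound and empty wells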). Particulars: low glucose.
Test [15] is described as follows: viability loss in pontine glioma line – cell-based, SU-DIPG-IV, MIPE4.0, CellTiter-Glo, qHTS, dose response (AID 1347063; cut-off not given, nearly all actives have AC50 up to about 30 µM;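 also: compound exposure lasted 48 hours before the viability readout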). The following applies: CellTiter-Glo ATP luminescence.
Test [16] is described as follows: viability loss in pontine glioma line – cell-based, SU-DIPG-XXV, MIPE5.0, CellTiter-Glo, qHTS, dose response (AID 1347065; cut-off not given, nearly all actives have AC50 up to about 26 µM;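 also: cells exposed to compound for 48 hours before ATP readout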). Particulars: CellTiter-Glo ATP luminescence.
A short description of test [17]: blockers of cellular phospholipid synthesis – cell-based, LOPAC library, screen 4, primary screen (AID 1347384; call rule not given here). Particulars: animal cells, phospholipid biosynthesis inhibition screen; at 10 µM.
A short description of test [18]: galactose survival enhancers in mitochondrial complex I cybrids – cell-based, galactose medium, ATP luminescence, primary screen (AID 1645843;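 active = z-score of at least 1.8 in each of two replicates, scored against plate mean and spread of sample wells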;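 also: positive z means more ATP and so rescue of galactose-driven cybrid death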). Particulars: complex I mutant cybrid cells, 72 h, stronger effect = higher value.
[19] abbreviates: stronger effect = lower value, cell number ratio, induced over uninduced.
Setting [20] is: measured here: relative caspase fold change +Dox/-Dox.
Setting [21] is: measured here: total cells with miR-34 induction, stronger effect = lower value.
[22] abbreviates: measured here: total cells without miR-34 induction.
The mark [23] stands for this setting: MELAS cybrid survival, CellTiter-Glo 48 h, stronger effect = higher value.
Setting [24] is: Rieske KO mouse fibroblast survival, CellTiter-Glo 72 h.

Values joined by “and” are separate entries in the source; they are usually repeats but may differ in a detail not shown here. Equal entries are not always repeated. Records with an inconclusive call do not appear. Active and inactive are the calls of the source.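 The calls were made as follows, unless noted: active = compounds whose cell count with miR-34 switched on is under 0.7 times the count with it off; inactive = the rest.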

Take `COCCCN1CCC(NC(=O)c2cc(Cl)c(N)c3c2OCC3)CC1`: the nuclear beta-catenin stimulation was 0.7% (inactive) in test [1] (at 10 µM) and -2% in [1] (stimulation, at 2 µM). Also, the insulin secretion stimulation in test [2] was 1% (inactive). Moreover, the viability decrease in test [3] is -4.2% (inactive). Moreover, the tube area decrease in test [4] is -8% (inactive). For the same compound, the GLP1 secretion stimulation in test [5] is 1.9% (inactive). Also, the inhibition of viability in [6] was 3.4% (inactive). Moreover, the viability decrease (inhibition) in [7] is -13.9% (inactive); in [8] it was -4.2% (inactive). Further, the result in [9], in [11] and in test [12] was inactive. In addition, in test [10], the AC50 is 23.5 µM (active). The fold change in [13] (setting [19]) was 0.972 (inactive) and 1.31 (inactive); in test [13] (setting [20]) it was 0.687 and 0.593. For the same compound, the cell count was 8080 and 7810 in [13] (setting [21]); 8300 and 5970 in [13] (setting [22]). The z-score in test [14] (setting [23]) was -0.321 (inactive) and -0.32 (inactive); in test [14] (setting [24]), -0.104 and -0.205.
As for `COc1ccc2cccc(CCNC(C)=O)c2c1`, the nuclear beta-catenin stimulation in [1] (at 10 µM) was 1.6% (inactive); in test [1] (stimulation, at 2 µM), -1%. For the same compound, the insulin secretion stimulation in test [2] was -1.5% (inactive). For the same compound, the viability decrease in test [3] is 2.7% (inactive). Further, the tube area decrease in test [4] is 1% (inactive). Besides, in test [5], the GLP1 secretion stimulation was -0.3% (inactive). In addition, in test [6], the inhibition of viability is 3.7% (inactive). For the same compound, the results for the viability decrease (inhibition) in [7] and in test [8] were -8.5% (inactive) and 3.3% (inactive), respectively. Further, the outcome in test [9], in [15], in test [16], in test [10], in test [11] and in [12] was inactive. In addition, the compound was classed as inactive in [17]. The fold change is 0.904 (inactive) and 0.982 (inactive) and 0.944 (inactive) in test [13] (setting [19]); 0.381 and 0.908 and 0.855 in test [13] (setting [20]). Also, the cell count is 8590 and 5820 and 7020 in test [13] (setting [21]); 9510 and 5930 and 7430 in test [13] (setting [22]). The z-score is 0.556 (inactive) and -0.393 (inactive) in [14] (setting [23]); 0.28 and -0.0702 in test [14] (setting [24]); 0.205 (inactive) in [18].
With `CCCCN(CCCC)CC(O)c1cc(Cl)cc2c1-c1ccc(Cl)cc1/C2=C/c1ccc(Cl)cc1` (configuration not stated), the nuclear beta-catenin stimulation in test [1] (at 10 µM) was 0.5% (inactive); in test [1] (stimulation, at 2 µM), -0.3%. In [2], the insulin secretion stimulation was -0.3% (inactive). The viability decrease in [3] is 9.1% (inactive). Moreover, the tube area decrease in test [4] was 25.1% (inactive). Further, the GLP1 secretion stimulation in test [5] was -3.6% (inactive). In addition, the inhibition of viability in [6] is 31% (inactive). In addition, the viability decrease (inhibition) was 10.6% (inactive) in [7] and 14.9% (inactive) in test [8]. Also, the compound was called inactive in test [9], in test [10], in test [12] and in test [17]. Also, the AC50 in test [15] is 26.4 µM (active); in test [11], 18.6 µM (active). Besides, the results for the fold change in [13] (setting [19]) and in [13] (setting [20]) were 1.04 (inactive) and 2.5, respectively. The cell count turned out to be 8950 in test [13] (setting [21]) and 8560 in test [13] (setting [22]). The z-score in [18] is 0.075 (inactive).
For `CC1(C)CCC(C)(C)c2cc(NC(=O)c3ccc(C(=O)O)cc3)ccc21`, the nuclear beta-catenin stimulation in test [1] (at 10 µM) was 8% (inactive); in test [1] (stimulation, at 2 µM) it was 8.5%. Further, the insulin secretion stimulation in test [2] was -0.4% (inactive). For the same compound, the viability decrease in test [3] was 77.6% (active). Also, the tube area decrease in test [4] was 5.5% (inactive). Further, the GLP1 secretion stimulation in test [5] was 4% (inactive). Also, the inhibition of viability in test [6] was 69.7% (active). Further, the viability decrease (inhibition) in test [7] is 47.9% (inactive); in test [8], 43.1% (inactive). The result in test [9], in test [16], in test [10], in test [11] and in test [12] was inactive. The fold change was 0.901 (inactive) in test [13] (setting [19]) and 0.365 in test [13] (setting [20]). Further, the cell count was determined as 8210 in [13] (setting [21]) and 9110 in [13] (setting [22]). The z-score was 0.242 (inactive) in test [14] (setting [23]) and -0.199 in test [14] (setting [24]).

The AC50 is the midpoint of the concentration-response curve, whichever way the signal moves.
